About 83,000 compounds went through this panel and 20% of them were active in at least one assay; those are over-represented in the sample as a whole.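 96-well plates, one dose, 48 hours. Percent growth reported; active if below 10.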 Active and inactive are the calls of the source.
tested on: SK-MEL-5 melanoma; test: NCI-60 one-dose screen, 48 h (100 = growth as untreated, 0 = no growth, -100 = all killed); conditions: 10 µM unless noted

Compound	growth
COc1ccc(C(O)c2cc3c(N)c(C(=O)Nc4cccc(Br)c4)sc3nc2C)cc1 (stereo not given)	-72.9% (active)
CC/C(=C(/c1ccc(Cl)cc1)c1ccc(OCCN2CCCCC2)cc1)c1ccc(OC)cc1	36.6% (inactive)
CCOC(=O)c1c2c(n3cccc(F)c13)C(=O)c1ncccc1C2=O	-23% (active)
CC(=O)O[C@@H]1C[C@]2(C(C)C)O[C@@]1(C)[C@@H]1CCC(C)=C1[C@@H]2OC(=O)/C=C/c1ccccc1	90.7% (inactive)
O=C(O)c1ccc(-n2cc(/C=N/Nc3ccccc3)c(-c3ccc(F)cc3F)n2)cc1	58% (inactive)
O=C(NCc1ccc(Cl)cc1Cl)C1CCC(=O)N1c1cccs1 (stereo not given)	102% (inactive)
CCSc1oc(-c2ccccc2)nc1[P+](c1ccccc1)(c1ccccc1)c1ccccc1	-91.8% (active)
O=C1C(=O)N(Cc2ccc(-c3ccccc3)cc2)c2ccc(OC(F)(F)F)cc21	92.2% (inactive)
Cc1nc2sc(C(=O)Nc3ccc(Br)cc3)c(N)c2cc1C(O)c1ccccc1 (stereo not given)	39.9% (inactive)
O=C(Cn1cc(CSc2nc3ccccc3o2)nn1)Nc1ccc(F)cc1F	98.4% (inactive)
COC(=O)c1nc(-c2ccc(C)cc2)oc1S(=O)(=O)c1cccc(OC)c1	97.8% (inactive)
COc1ccc(C/C(C)=C(/c2ccc(OCCN(C)C)cc2)c2ccc(OC(=O)NCc3ccccc3)cc2)cc1	63.1% (inactive)
COc1ccc(/C=C(\C#N)n2nnc3cc(F)c(F)cc32)cc1	52.2% (inactive)
COC(=O)c1c2c(c(C)[n+]([O-])c1C)C(=O)C(NCc1cccc(OC)c1)=CC2=O	-54.8% (active)
COc1ccc(-c2nc3cc(C(=O)NCc4ccccc4)ccc3n2C2CCCCC2)cc1	38.6% (inactive)
CCN(CC)CCn1c2ccc(OC)cc2c2sc3cc(OC)ccc3c(=O)c21	57% (inactive)
COc1ccc(C(=O)N2c3ccccc3Sc3ccccc32)c(OC)c1	19% (inactive)
CCN1CCN(C(=O)[C@]23CCC(C)(C)C[C@@H]2C2=CC[C@@H]4[C@@]5(C)CCC(=O)C(C)(C)[C@@H]5CC[C@@]4(C)[C@]2(C)CC3)CC1	49.2% (inactive)
Clc1ccc2c(NC3CCC(N4CCOCC4)CC3)ccnc2c1 (stereo not given)	53.4% (inactive)
CCCOC(=O)Nc1nc2ccc(SCC(C)C)cc2s1	27.6% (inactive)

Compound	growth
COc1ccc(Nc2ncc(Br)c(NCCCNC(=O)c3cccs3)n2)cc1	69.5% (inactive)
N#Cc1c(-c2ccccc2)cc(-c2ccc(Nc3nc(Nc4ccc(Cl)cc4)nc(Nc4ccc(Cl)cc4)n3)cc2)nc1N	-13.8% (active)
COC(=O)c1c(C)c2n(c1C)C(=O)C(c1ccccc1)=C2	84.2% (inactive)
COc1ccc(Nc2ncc(Br)c(NCCCNC(=O)C3CCCC3)n2)cc1	67.5% (inactive)
C=CCn1c(C)nc2ccc(Nc3nc(Nc4ccc5nc(C)n(CC=C)c5c4)c4ccccc4n3)cc21	-94.2% (active)
O=C(O)c1cn(C2CC2)c2cc(N3CCN(Cc4ccc5ccccc5c4O)CC3)c(F)cc2c1=O	61.6% (inactive)
N#C/C(=C\c1c(-c2ccccc2)[nH]c2ccccc12)C(N)=O	64.7% (inactive)
COc1ccc(C2CC(c3ccc(Nc4nc(Nc5ccccc5)nc(Nc5ccccc5)n4)cc3)=NN2C(C)=O)cc1 (stereo not given)	83.5% (inactive)
COc1cc2c(c(OC)c1OC)CCC(c1cccc(C(=O)Nc3cccc(Cl)c3)c1)O2 (stereo not given)	63% (inactive)
COc1cc(OCc2cccc(Br)c2C)cc(OC)c1C=O	91.9% (inactive)
COC1=CC(c2ccc[nH]2)=N/C1=C\c1[nH]c(C)c(C(=O)OC(C)C)c1C	-99.5% (active)
CCCc1c(OC(=O)c2ccccc2)nc2[nH]c(=O)sc2c1C	98% (inactive)
CN(C)c1ccc(-c2c(C#N)c(N)nn2C(=O)c2ccc(NC(=O)c3ccccn3)cc2)cc1	101% (inactive)
CC1CCN(CCOc2ccc(CNc3ccc4nc(CCC5CCCCC5)[nH]c4c3)cc2)CC1	-99% (active)
COc1cc2c(cc1OCCCN1CCN(CCCOc3cc4c(cc3OC)C(=O)N3CCC[C@H]3C=N4)CC1)C=CC(C)(C)O2	-100% (active)
Oc1c(I)cc(I)cc1CNCCN(Cc1ccccn1)Cc1ccccn1	-97% (active)
O=CN1N=C(c2cccc(Nc3ccnc4cc(Cl)ccc34)c2)CC1c1ccccc1 (stereo not given)	17.9% (inactive)
COc1cc2c(cc1OC)C(C)N(S(N)(=O)=O)CC2 (stereo not given)	105% (inactive)
CCCC/C(CC)=N\NS(=O)(=O)c1ccc([N+](=O)[O-])cc1	98.2% (inactive)
O=[N+]([O-])c1ccc(O)cc1Br	93.3% (inactive)

tested on: UACC-62 melanoma; test: as above; conditions: 10 µM unless noted

Compound	growth
COc1ccc(C(O)c2cc3c(N)c(C(=O)Nc4cccc(Br)c4)sc3nc2C)cc1 (stereo not given)	13.5% (inactive)
CC/C(=C(/c1ccc(Cl)cc1)c1ccc(OCCN2CCCCC2)cc1)c1ccc(OC)cc1	78.8% (inactive)
CCOC(=O)c1c2c(n3cccc(F)c13)C(=O)c1ncccc1C2=O	-33.4% (active)
CC(=O)O[C@@H]1C[C@]2(C(C)C)O[C@@]1(C)[C@@H]1CCC(C)=C1[C@@H]2OC(=O)/C=C/c1ccccc1	83.6% (inactive)
O=C(O)c1ccc(-n2cc(/C=N/Nc3ccccc3)c(-c3ccc(F)cc3F)n2)cc1	-14.3% (active)
O=C(NCc1ccc(Cl)cc1Cl)C1CCC(=O)N1c1cccs1 (stereo not given)	80.7% (inactive)
CCSc1oc(-c2ccccc2)nc1[P+](c1ccccc1)(c1ccccc1)c1ccccc1	-0.29% (active)
O=C1C(=O)N(Cc2ccc(-c3ccccc3)cc2)c2ccc(OC(F)(F)F)cc21	62.3% (inactive)
Cc1nc2sc(C(=O)Nc3ccc(Br)cc3)c(N)c2cc1C(O)c1ccccc1 (stereo not given)	41.8% (inactive)
O=C(Cn1cc(CSc2nc3ccccc3o2)nn1)Nc1ccc(F)cc1F	111% (inactive)
COC(=O)c1nc(-c2ccc(C)cc2)oc1S(=O)(=O)c1cccc(OC)c1	92.5% (inactive)
COc1ccc(C/C(C)=C(/c2ccc(OCCN(C)C)cc2)c2ccc(OC(=O)NCc3ccccc3)cc2)cc1	69.3% (inactive)
COc1ccc(/C=C(\C#N)n2nnc3cc(F)c(F)cc32)cc1	29.6% (inactive)
COC(=O)c1c2c(c(C)[n+]([O-])c1C)C(=O)C(NCc1cccc(OC)c1)=CC2=O	-13.3% (active)
COc1ccc(-c2nc3cc(C(=O)NCc4ccccc4)ccc3n2C2CCCCC2)cc1	91% (inactive)
CCN(CC)CCn1c2ccc(OC)cc2c2sc3cc(OC)ccc3c(=O)c21	47.2% (inactive)
COc1ccc(C(=O)N2c3ccccc3Sc3ccccc32)c(OC)c1	13.8% (inactive)
CCN1CCN(C(=O)[C@]23CCC(C)(C)C[C@@H]2C2=CC[C@@H]4[C@@]5(C)CCC(=O)C(C)(C)[C@@H]5CC[C@@]4(C)[C@]2(C)CC3)CC1	47.3% (inactive)
Clc1ccc2c(NC3CCC(N4CCOCC4)CC3)ccnc2c1 (stereo not given)	77.4% (inactive)
CCCOC(=O)Nc1nc2ccc(SCC(C)C)cc2s1	18.9% (inactive)

Compound	growth
COc1ccc(Nc2ncc(Br)c(NCCCNC(=O)c3cccs3)n2)cc1	45.7% (inactive)
N#Cc1c(-c2ccccc2)cc(-c2ccc(Nc3nc(Nc4ccc(Cl)cc4)nc(Nc4ccc(Cl)cc4)n3)cc2)nc1N	54.5% (inactive)
COC(=O)c1c(C)c2n(c1C)C(=O)C(c1ccccc1)=C2	58.7% (inactive)
COc1ccc(Nc2ncc(Br)c(NCCCNC(=O)C3CCCC3)n2)cc1	46.2% (inactive)
C=CCn1c(C)nc2ccc(Nc3nc(Nc4ccc5nc(C)n(CC=C)c5c4)c4ccccc4n3)cc21	-87% (active)
O=C(O)c1cn(C2CC2)c2cc(N3CCN(Cc4ccc5ccccc5c4O)CC3)c(F)cc2c1=O	38.8% (inactive)
N#C/C(=C\c1c(-c2ccccc2)[nH]c2ccccc12)C(N)=O	58.9% (inactive)
COc1ccc(C2CC(c3ccc(Nc4nc(Nc5ccccc5)nc(Nc5ccccc5)n4)cc3)=NN2C(C)=O)cc1 (stereo not given)	94.3% (inactive)
COc1cc2c(c(OC)c1OC)CCC(c1cccc(C(=O)Nc3cccc(Cl)c3)c1)O2 (stereo not given)	53.4% (inactive)
COc1cc(OCc2cccc(Br)c2C)cc(OC)c1C=O	36.5% (inactive)
COC1=CC(c2ccc[nH]2)=N/C1=C\c1[nH]c(C)c(C(=O)OC(C)C)c1C	-62.9% (active)
CCCc1c(OC(=O)c2ccccc2)nc2[nH]c(=O)sc2c1C	88.8% (inactive)
CN(C)c1ccc(-c2c(C#N)c(N)nn2C(=O)c2ccc(NC(=O)c3ccccn3)cc2)cc1	73.2% (inactive)
CC1CCN(CCOc2ccc(CNc3ccc4nc(CCC5CCCCC5)[nH]c4c3)cc2)CC1	56.8% (inactive)
COc1cc2c(cc1OCCCN1CCN(CCCOc3cc4c(cc3OC)C(=O)N3CCC[C@H]3C=N4)CC1)C=CC(C)(C)O2	1.28% (active)
Oc1c(I)cc(I)cc1CNCCN(Cc1ccccn1)Cc1ccccn1	-14.3% (active)
O=CN1N=C(c2cccc(Nc3ccnc4cc(Cl)ccc34)c2)CC1c1ccccc1 (stereo not given)	34.7% (inactive)
COc1cc2c(cc1OC)C(C)N(S(N)(=O)=O)CC2 (stereo not given)	95.4% (inactive)
CCCC/C(CC)=N\NS(=O)(=O)c1ccc([N+](=O)[O-])cc1	98.5% (inactive)
O=[N+]([O-])c1ccc(O)cc1Br	105% (inactive)

— PubChem BioAssay (NCI)
